Measured values taken from PubChem BioAssay AID1159580 (chemical genetic matrix, 2015).
Where “and” joins values, the source holds several entries; their conditions need not be identical. Identical values can stand only once. Out of some 5,500 compounds screened, about 2,000 (36%) were called active. Inconclusive results (about 18%) are left out. Cut-off read from the data, not from the text of the source: active = normalized growth mostly below about 0.91 (no sharp cut-off); inconclusive = no clear call, values can overlap the other calls; inactive = mostly above about 0.92. The list shows a part of the results.

Test: chemical genetic growth profiling, strain panel (AID 1159580);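 note: tested at 20 µM; growth read once vehicle control cultures reached saturation at 30 °C; 1 = growth at the plate median or of vehicle wells; lower values mean less growth of the strain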
Conditions: S. cerevisiae deletion strains, growth OD

Measured: normalized growth

C=C[C@H]1CN2CC[C@H]1C[C@@H]2[C@H](O)c1ccnc2ccccc12
inactive: locus YAL013W, strain DEP1, hits give low values 1 | locus YAL021C, strain ccr4, hits give low values 1.01 | locus YAL026C, strain drs2, hits give low values 0.994 | locus YAL030W, strain snc1, hits give low values 0.999 | locus YBL061C, strain skt5, hits give low values 0.992 | locus YBR009C, strain hhf1, hits give low values 0.988 | locus YBR021W, strain FUR4, hits give low values 1.02 | locus YBR023C, strain chs3, hits give low values 0.981 | locus YBR171W, strain sec66, hits give low values 0.988 | locus YBR229C, strain ROT2, hits give low values 0.995 | locus YBR231C, strain swc5, hits give low values 0.989 | locus YBR279W, strain paf1, hits give low values 0.996 | locus YCL011C, strain gbp2, hits give low values 0.988 | locus YCL016C, strain dcc1, hits give low values 0.979 | locus YCL029C, strain bik1, hits give low values 0.973 | locus YCL069W, strain vba3, hits give low values 0.987 | locus YCR088W, strain abp1, hits give low values 0.994 | locus YDL005C, strain med2, hits give low values 0.975 | locus YDL035C, strain GPR1, hits give low values 1.02 | locus YDL040C, strain nat1, hits give low values 0.983 | locus YDL074C, strain BRE1, hits give low values 0.999 | locus YDL101C, strain DUN1, hits give low values 0.985 | locus YDL134C, strain PPH21, hits give low values 0.997 | locus YDL185W, strain tfp1, hits give low values 0.976 | locus YDL192W, strain arf1, hits give low values 0.98 | locus YDR001C, strain nth1, hits give low values 0.985 | locus YDR069C, strain doa4, hits give low values 0.996 | locus YDR101C, strain arx1, hits give low values 0.985 | locus YDR137W, strain rgp1, hits give low values 0.99 | locus YDR150W, strain NUM1, hits give low values 0.986 | locus YDR159W, strain sac3, hits give low values 1.02 | locus YDR162C, strain NBP2, hits give low values 0.988 | locus YDR195W, strain ref2 0.989 | locus YDR297W, strain sur2, hits give low values 1.01 | locus YDR318W, strain mcm21, hits give low values 0.985 | locus YDR334W, strain swr1, hits give low values 0.977 | locus YDR335W, strain msn5, hits give low values 0.99 | locus YDR388W, hits give low values 0.988 | locus YDR392W, strain spt3, hits give low values 0.973 | locus YDR502C, strain sam2, hits give low values 0.982 | locus YEL003W, strain gim4, hits give low values 0.989 | locus YEL037C, strain rad23, hits give low values 0.983 | locus YEL061C, strain CIN8 (second series), hits give low values 0.993 | locus YEL061C, strain CIN8, hits give low values 0.998 | locus YER015W, strain faa2, hits give low values 0.986 | locus YER016W, strain bim1, hits give low values 0.987 | locus YER110C, hits give low values 0.981 | locus YER111C, strain swi4, hits give low values 0.975 | locus YER155C, strain BEM2 (second series), hits give low values 0.972 | locus YER155C, strain BEM2, hits give low values 0.995 | locus YER167W, strain BCK2, hits give low values 1 | locus YFR010W, strain ubp6, hits give low values 0.999 | locus YGL078C, strain dbp3, hits give low values 1.01 | locus YGL086W, strain mad1, hits give low values 1.01 | locus YGL167C, strain pmr1, hits give low values 0.993 | locus YGL173C, strain kem1, hits give low values 0.981 | locus YGL227W, strain vid30, hits give low values 0.984 | locus YGL240W, strain doc1, hits give low values 0.986 | locus YGL248W, strain PDE1, hits give low values 0.994 | locus YGL253W, strain hxk2, hits give low values 0.994 | locus YGR078C, strain PAC10, hits give low values 0.988 | locus YGR135W, strain pre9, hits give low values 0.978 | locus YGR229C, strain SMI1, hits give low values 1.02 | locus YGR252W, strain gcn5, hits give low values 1.17 | locus YHR013C, strain ard1, hits give low values 0.962 | locus YHR027C, strain rpn1, hits give low values 0.992 | locus YHR030C, strain SLT2, hits give low values 0.994 and 0.988 | locus YHR079C, strain IRE1 (second series), hits give low values 0.979 | locus YHR079C, strain IRE1, hits give low values 1 | locus YHR094C, strain hxt1, hits give low values 0.97 | locus YHR129C, strain ARP1, hits give low values 0.989 | locus YHR142W, strain chs7, hits give low values 0.974 | locus YHR200W, strain rpn10, hits give low values 0.994 | locus YIL066C, strain RNR3, hits give low values 0.992 | locus YIL073C, strain SPO22, hits give low values 0.928 | locus YIL125W, strain kgd1, hits give low values 0.988 | locus YIR030C, strain dcg1, hits give low values 0.989 | locus YJL092W, strain hpr5, hits give low values 0.99 | locus YJL095W, strain BCK1 (second series), hits give low values 0.985 | locus YJL095W, strain BCK1, hits give low values 0.977 and 1 | locus YJL115W, strain asf1, hits give low values 0.972 | locus YJL129C, strain trk1, hits give low values 0.992 | locus YJL134W, strain LCB3, hits give low values 0.992 | locus YJL154C, strain vps35, hits give low values 0.971 | locus YJL164C, strain tpk1, hits give low values 0.987 | locus YJL166W, strain qcr8, hits give low values 1 | locus YJL168C, strain set2, hits give low values 0.983 | locus YJL187C, strain SWE1 (second series), hits give low values 0.956 | locus YJR043C, strain POL32, hits give low values 0.996 | locus YJR066W, strain TOR1, hits give low values 0.989 | locus YJR075W, strain HOC1, hits give low values 0.978
